# Data as given in PubChem BioAssay (NCATS).
# Where “and” joins values, the source holds several entries; their conditions need not be identical. Equal entries are not always repeated. Inconclusive results are not listed. Where a call stands in place of a potency, no number is given. Some compounds were tested as several samples or in several runs, with calls that do not always agree. Calls of active or inactive are those of the source. The call rests on the fitted dose curve; in most records, active means well fitted inhibition curve with a large enough effect; inconclusive means small, poorly fitted or top-dose-only effect; inactive means flat fitted curve, though single readings scatter.
# Test system: MCC-26
# Experiment: qHTS assay to identify novel small-molecules to repurpose for Merkel cell carcinoma treatment (AID 1296009); further: nearly all actives have a fitted effect of over 60% in size
# Settings: MCC and control cell lines, CellTiter-Glo viability, 72 h; series mostly up to 46 µM; activity change, negative = cytotoxicity: at the top concentration
# Summary of the method: (§1)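 Luminescence from CellTiter-Glo, read 10 min after addition at room temperature, reported viability following a 72 hr, 37 degree celsius treatment with NPC or MIPE compounds in titration; values normalized to plate controls.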
# Potency means the concentration at half of the fitted maximal effect.
Structure (SMILES),Potency,"activity change, negative = cytotoxicity"
CC(C)C1CCC(C(=O)N[C@H](Cc2ccccc2)C(=O)O)CC1 (stereo partly specified),inactive,–
COc1c(N2CCNC(C)C2)c(F)cc2c(=O)c(C(=O)O)cn(C3CC3)c12 (stereo unspecified),inactive,–
CC(C)(C)NC(=O)[C@H]1CC[C@H]2[C@@H]3CC[C@H]4NC(=O)C=C[C@]4(C)[C@H]3CC[C@]12C,inactive,–
CCCCS(=N)(=O)CCC(N)C(=O)O (stereo unspecified),–,6.5% (inactive)
Nc1nc(N)nc(-c2cc(Cl)ccc2Cl)n1,inactive,–
CCCCOc1ccc(CC(=O)NO)cc1,–,-7.74% (inactive)
NCCCC(O)(P(=O)(O)O)P(=O)(O)O,inactive,–
COc1cc2ncnc(Nc3cccc(Cl)c3)c2cc1OC,–,-9.76% (inactive)
Cc1oc(=O)oc1CN1CCN(c2cc3c(cc2F)c(=O)c(C(=O)O)c2n3C(C)S2)CC1 (stereo unspecified),inactive,–
O=C(O)C1CCCN(CCC=C(c2ccccc2)c2ccccc2)C1 (stereo unspecified),–,-4.05% (inactive)
CC[C@H](C)C(=O)O[C@H]1C[C@@H](C)C=C2C=C[C@H](C)[C@H](CC[C@@H]3C[C@@H](O)CC(=O)O3)[C@H]21,–,-10.6% (inactive)
CNC1CCCN(c2c(F)cc3c(=O)c(C(=O)O)cn(C4CC4)c3c2OC)C1 (stereo unspecified),inactive,–
Nc1nc(N)c2nc(CNc3ccc(C(=O)NC(CCC(=O)O)C(=O)O)cc3)cnc2n1 (stereo unspecified),–,-0.493% (inactive)
CCOC(=O)[C@H](CCc1ccccc1)N[C@H]1CCc2ccccc2N(CC(=O)O)C1=O,–,2.72% (inactive)
O=C(O)c1cn(C2CC2)c2cc(N3CCNCC3)c(F)cc2c1=O,inactive,–

# Test system: MKL-1
# Experiment: as above
# Settings: MCC and control cell lines, CellTiter-Glo viability, 72 h; series mostly up to 46 µM; activity change, negative = cytotoxicity: at the top concentration
# Summary of the method: as §1
Structure (SMILES),Potency,"activity change, negative = cytotoxicity"
CC(N)C12CC3CC(CC(C3)C1)C2 (stereo unspecified),inactive,–
COc1cccc(N(C)C(=S)Oc2ccc3c(c2)CCCC3)n1,inactive,–
NC(=O)c1cccc(N)c1,–,-3.93% (inactive)
O=c1oc2c(O)c(O)cc3c(=O)oc4c(O)c(O)cc1c4c23,inactive,–
Nc1nc(=S)c2[nH]cnc2[nH]1,2.37 µM (active) and 23.5 µM (active),–
N[C@@H](C(=O)N[C@@H]1C(=O)N2C(C(=O)O)=C(Cl)CS[C@H]12)c1ccccc1,inactive,–
CC(C)C[C@H](NC(=O)[C@H](CCc1ccccc1)NC(=O)CN1CCOCC1)C(=O)N[C@@H](Cc1ccccc1)C(=O)N[C@@H](CC(C)C)C(=O)[C@@]1(C)CO1,5.3 nM (active) and 37.2 nM (active),–
NC(=O)c1ccc2[nH]ccc2c1,–,-0.504% (inactive)
COC(c1ccccc1)(c1ccccc1)[C@H](Oc1nc(C)cc(C)n1)C(=O)O,inactive,–
COc1nc(N)nc2c1ncn2[C@@H]1O[C@H](CO)[C@@H](O)[C@@H]1O,inactive,–
CCN(CC)CCn1c(=O)c(Cc2ccc(OC)cc2)nc2ccccc21,–,9.95% (inactive)
COc1cc(NS(=O)(=O)c2ccc(N)cc2)nc(OC)n1,inactive,–
O=C(NCC1CN(c2ccc(N3CCOCC3=O)cc2)C(=O)O1)c1ccc(Cl)s1 (stereo unspecified),inactive,–
CN(C)c1ccc(C(=C2C=CC(=[N+](C)C)C=C2)c2ccc(N(C)C)cc2)cc1,118 nM (active),–
CC1=C(C(=O)O)N2C(=O)[C@@H](NC(=O)C(N)c3ccccc3)[C@H]2SC1 (stereo partly specified),–,7.81% (inactive)
CCN1CCCC1CNC(=O)c1cc(S(N)(=O)=O)ccc1OC (stereo unspecified),–,3.76% (inactive)

Structure (SMILES),Potency,"activity change, negative = cytotoxicity"
CC(C)NCC(O)c1ccc(NS(C)(=O)=O)cc1 (stereo unspecified),–,5.24% (inactive)
CC(C)C1CCC(C(=O)N[C@H](Cc2ccccc2)C(=O)O)CC1 (stereo partly specified),inactive,–
COc1c(N2CCNC(C)C2)c(F)cc2c(=O)c(C(=O)O)cn(C3CC3)c12 (stereo unspecified),inactive,–
CC(C)(C)NC(=O)[C@H]1CC[C@H]2[C@@H]3CC[C@H]4NC(=O)C=C[C@]4(C)[C@H]3CC[C@]12C,inactive,–
CCCCS(=N)(=O)CCC(N)C(=O)O (stereo unspecified),–,-5.63% (inactive)
Nc1nc(N)nc(-c2cc(Cl)ccc2Cl)n1,inactive,–
NCCCC(O)(P(=O)(O)O)P(=O)(O)O,inactive,–
COc1cc2ncnc(Nc3cccc(Cl)c3)c2cc1OC,–,6.36% (inactive)
Cc1oc(=O)oc1CN1CCN(c2cc3c(cc2F)c(=O)c(C(=O)O)c2n3C(C)S2)CC1 (stereo unspecified),inactive,–
O=C(O)C1CCCN(CCC=C(c2ccccc2)c2ccccc2)C1 (stereo unspecified),–,3.67% (inactive)
CC[C@H](C)C(=O)O[C@H]1C[C@@H](C)C=C2C=C[C@H](C)[C@H](CC[C@@H]3C[C@@H](O)CC(=O)O3)[C@H]21,23.7 µM (active) and inactive,–
CNC1CCCN(c2c(F)cc3c(=O)c(C(=O)O)cn(C4CC4)c3c2OC)C1 (stereo unspecified),inactive,–
Nc1nc(N)c2nc(CNc3ccc(C(=O)NC(CCC(=O)O)C(=O)O)cc3)cnc2n1 (stereo unspecified),–,-0.661% (inactive)
CCOC(=O)[C@H](CCc1ccccc1)N[C@H]1CCc2ccccc2N(CC(=O)O)C1=O,–,-19.7% (inactive)
O=C(O)c1cn(C2CC2)c2cc(N3CCNCC3)c(F)cc2c1=O,inactive,–
